Experimental data: PubChem BioAssay AID2242 (National Center for Advancing Translational Sciences (NCATS), 2010)
Out of some 200,000 compounds screened, about 720 (0.36%) were called active. Roughly 8% stayed inconclusive and do not appear here. Calls come from the whole dose curve; as a rule, active = well fitted activation curve with a large enough effect; inconclusive = small, poorly fitted or top-dose-only effect, or effect the other way, or another doubt; inactive = flat fitted curve, though single readings scatter. This is one part of the list.

What follows are molecules tested against Lysosomal alpha-glucosidase (Homo sapiens) (UniProt P10253) (assay: qHTS Assay for Activators of Human alpha-Glucosidase as a Potential Chaperone Treatment of Pompe Disease). Details: purified enzyme, 4-MU-alpha-glucoside fluorescence, 20 min; series mostly up to 76.9 µM.
How it was run: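 Compounds titrated up to 77 uM against 4 nM enzyme and 400 uM methylumbelliferyl substrate at room temperature, 20 min, pH 5.0. Basic stop, then 4-methylumbelliferone fluorescence (365/440 nm) normalized to no-enzyme and enzyme controls; Hill-equation AC50.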
Note: nearly all actives have a fitted effect of over 80% in size.
Potency is the fitted concentration of half-maximal effect.

**Q.** For `CN(C)CCNC(=O)c1cc2c(s1)-c1ccccc1OC2`, which Potency is on record?
**A.** 6.31 µM (active)

**Q.** For `O=C(NCc1cccs1)c1cc2c(s1)-c1ccccc1OC2`, which Potency is on record?
**A.** 39.8 µM (active)

**Q.** With `COC(=O)c1ccc(-c2ncc(-c3cccc4ccccc34)o2)cc1` as the molecule, how does the Potency read?
**A.** 28.2 µM (active)

**Q.** Which Potency does the source give for `Cc1cc(-c2ccc(C(=O)O)s2)cnc1N` here?
**A.** 28.2 µM (active)

**Q.** Which Potency does the source give for `O=C(COC(=O)c1ccccc1Nc1ccccc1)NCc1ccccc1Cl` here?
**A.** 28.2 µM (active)

**Q.** Which Potency does the source give for `CCCCNS(=O)(=O)c1ccc2nc(-c3cccs3)cc(C(=O)NCC(OC)OC)c2c1` here?
**A.** 25.1 µM (active)

**Q.** With `COc1cc2cc(C(N)=O)c(N)nc2cc1OC` as the molecule, how does the Potency read?
**A.** 35.5 µM (active)

**Q.** For `COc1ccccc1N1CCN(C(=O)c2c(-c3ccccc3)noc2C)CC1`, which Potency is on record?
**A.** 35.5 µM (active)

**Q.** Which Potency does the source give for `CCNC(=O)/C(C#N)=C/c1c(N2CCOCC2)nc2ccccn2c1=O` here?
**A.** 28.2 µM (active)

**Q.** Which Potency does the source give for `O=c1cc(CN2CCN(S(=O)(=O)c3ccc4c(c3)OCCO4)CC2)c2ccc(O)cc2o1` here?
**A.** 28.2 µM (active)

**Q.** `O=c1cc(CN2CCN(S(=O)(=O)/C=C/c3ccccc3)CC2)c2ccc(O)cc2o1` was tested. Which Potency did it give?
**A.** 35.5 µM (active)

**Q.** Which Potency does the source give for `O=c1[nH]c(=O)c2nc(-c3ccc(Cl)cc3)cnc2[nH]1` here?
**A.** 28.2 µM (active)

**Q.** For `CCN1c2ccccc2-c2nc3ccccc3n2C1c1ccccn1` (configuration not stated), which Potency is on record?
**A.** 31.6 µM (active)

**Q.** How did the Potency turn out when `c1ccc(CN2c3ccccc3-c3nc4ccccc4n3C2c2ccccn2)cc1` (configuration not stated) was run?
**A.** 28.2 µM (active)

**Q.** For `CCOCC(=O)Nc1cc(-c2cn3cccnc3n2)ccc1C`, which Potency is on record?
**A.** 35.5 µM (active)

**Q.** For `CC(=O)Nc1ccc(-c2cn3cccnc3n2)cc1`, which Potency is on record?
**A.** 28.2 µM (active)

**Q.** `COCC(=O)Nc1ccc(-c2cn3cccnc3n2)cc1` was tested. Which Potency did it give?
**A.** 35.5 µM (active)

**Q.** With `CCOCC(=O)Nc1ccc(-c2cn3cccnc3n2)cc1` as the molecule, how does the Potency read?
**A.** 35.5 µM (active)

**Q.** With `CCCCCC(=O)Nc1ccc(-c2cn3cccnc3n2)cc1` as the molecule, how does the Potency read?
**A.** 35.5 µM (active)

**Q.** With `Cc1onc(-c2ccccc2Cl)c1C(=O)Nc1ccc(-c2cn3cccnc3n2)cc1` as the molecule, how does the Potency read?
**A.** 35.5 µM (active)

**Q.** For `Cc1onc(-c2ccccc2Cl)c1C(=O)Nc1cccc(-c2nc3ncccn3c2C)c1`, which Potency is on record?
**A.** 35.5 µM (active)

**Q.** With `CC(C)(O[C@@H]1O[C@H](CO)[C@@H](O)[C@H](O)[C@H]1O)[C@H]1Cc2cc3ccc(=O)oc3cc2O1` as the molecule, how does the Potency read?
**A.** 35.5 µM (active)

**Q.** `O=C(Oc1ccc2c3c(c(=O)oc2c1)CCC3)c1ccco1` was tested. Which Potency did it give?
**A.** 35.5 µM (active)

**Q.** `O=C(Oc1cc2oc(=O)c3c(c2cc1Cl)CCCC3)c1ccco1` was tested. Which Potency did it give?
**A.** 10 µM (active)

**Q.** For `O=C(Oc1ccc2c3c(c(=O)oc2c1)CCCC3)c1ccco1`, which Potency is on record?
**A.** 35.5 µM (active)

**Q.** For `CC(C)c1cc(NCC2CCCO2)n2c(nc3ccccc32)c1C#N` (configuration not stated), which Potency is on record?
**A.** 35.5 µM (active)

**Q.** Which Potency does the source give for `CCCc1cc(NCC2CCCO2)n2c(nc3ccccc32)c1C#N` (configuration not stated) here?
**A.** 35.5 µM (active)
